Compound activity from PubChem.
Sampled rows, rich in hits. Any-hit rate of the full collection: about 8.2%.
SW480 rerep: A quantitative high throughput screen for small molecules that induce DNA re-replication in SW480 colon adenocarcinoma cells; SW480 DNA re-replication, Hoechst DNA content imaging, 48 h; Potency, µM (series often up to 46.1 µM), most hits filed as activators; 1.8% of 340,000 active; AID 624297, 2012; also: nearly all actives have a fitted effect of over 55% in size
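Quantitative HTS format with DMSO vehicle controls; 48 hr drug incubation at 37 C, then 40 min Hoechst staining and scanning imager measurement at 405 nm excitation.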
KB-3-1 cytotox: qHTS assay for MDR1-selective chemotherapeutics: Primary screen using the parental adenocarcinoma cell KB-3-1. KB-3-1 viability, CellTiter-Glo ATP luminescence, 72 h. Potency, µM (highest dose often 46.1 µM), hits mostly cytotoxic. 1.4% of 400,000 active. AID 1347075, 2019; also: nearly all actives have a fitted effect of over 60% in size
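KB-3-1 cells, DMEM (no phenol red) + 10% FBS; compound by pin transfer, 72 h, 37 °C. Readout: CellTiter-Glo luminescence after 10 min. Data normalized, curve-fitted.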
MCF10A rerep: A quantitative high throughput screen for small molecules that induce DNA re-replication in MCF 10a normal breast cells | MCF 10A DNA re-replication, Hoechst nuclear intensity, 48 h | AID 624296, 2012 | Potency, µM (series often up to 46.1 µM), usual class: activators | 2.9% of 350,000 active; also: nearly all actives have a fitted effect of over 50% in size
KB-V1 cytotox: qHTS assay for MDR1-selective chemotherapeutics: Primary screen using the drug-selected MDR subline cells KB-V1 | KB-V1 MDR cells viability, CellTiter-Glo, 72 h | Potency, µM (titrated, usually from 46.1 µM), actives largely listed as cytotoxic | 3.4% of 400,000 active | AID 1347076, 2019; also: nearly all actives have a fitted effect of over 60% in size
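KB-V1 cells (P-gp-expressing MDR subline of KB-3-1) in phenol-red-free DMEM with 10% FBS were exposed to library compounds over a concentration series for 72 h at 37 degrees C. Viability read by CellTiter-Glo luminescence; concentration-effect curves fitted after normalization.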
ELG1 repair inh: qHTS screen for small molecules that inhibit ELG1-dependent DNA repair in human embryonic kidney (HEK293T) cells expressing luciferase-tagged ELG1 | HEK293T ELG1-luciferase reporter, luminescence, 16 h; DNA damage induced by 5-fluorouridine | Potency, µM (series often up to 46.1 µM), hits mostly inhibitors | 2.3% of 330,000 active; also: nearly all actives have a fitted effect of over 55% in size
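Luminescence from the luciferase reporter, measured 30 min after ONE-Glo reagent at room temperature, was the read-out. Beforehand, 2,000 cells per well were exposed for 16 hr at 37 °C to 5-fluorouridine together with compound or vehicle.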
Hits are given with their value. Calls follow the shape of the dose curve; as a rule, active = well fitted curve in the direction sought with a large enough effect; inconclusive = small, poorly fitted or top-dose-only effect, or another doubt; inactive = no such curve, though single readings can be large; an effect the other way counts as inactive or inconclusive.

For CCN1CCN(C2=C(NS(=O)(=O)c3ccc(C)cc3)C(=O)c3ccccc3C2=O)CC1 the results were SW480 rerep 21µM, KB-3-1 cytotox inconclusive, MCF10A rerep inactive, KB-V1 cytotox inconclusive and ELG1 repair inh inactive.
COc1ccc(OC)c(C(=O)c2ccc(C(=O)Nc3ccccc3)cc2)c1 was read as SW480 rerep inactive, KB-3-1 cytotox inactive, MCF10A rerep inactive, KB-V1 cytotox 23µM and ELG1 repair inh inactive.
For COc1ccc(Nc2ncc(C(=O)N3CCN(c4ccc(OC)cc4)CC3)c3ccccc23)cc1 the results were KB-3-1 cytotox inactive and KB-V1 cytotox inconclusive.
For COC(=O)C(C)Oc1cc(OC(C)C(=O)OC)c2c(-c3ccccc3)cc(=O)oc2c1 (centres undefined) the results were SW480 rerep inactive, KB-3-1 cytotox inactive, MCF10A rerep inactive, KB-V1 cytotox inactive and ELG1 repair inh inconclusive.
Screening Cc1cccc(C2c3[nH]c4ccccc4c3CCN2Cc2cccn2-c2ncccn2)c1 (centres undefined) returned SW480 rerep inactive, KB-3-1 cytotox inactive, MCF10A rerep inconclusive, KB-V1 cytotox inconclusive and ELG1 repair inh inconclusive.
Screening CCN1CCN(C(=O)c2c(C)nn(-c3ccc(F)cc3)c2-n2cccc2)CC1 returned KB-3-1 cytotox inactive and KB-V1 cytotox inactive.
Screening COc1cc(CCN2C(=O)c3cccc4cccc(c34)C2=O)c(S(=O)(=O)N2CCCCCC2)cc1OC returned SW480 rerep inactive, KB-3-1 cytotox inactive, MCF10A rerep inconclusive, KB-V1 cytotox inconclusive and ELG1 repair inh inconclusive.
`COc1cc(/C=C/C(=O)N2CCN(CC(=O)N3CCCC3)CC2)cc(OC)c1OC` gave SW480 rerep inactive and MCF10A rerep inactive.
For COc1ccc(NC(=O)CCCNC(=O)Cn2cnc3sc4c(c3c2=O)CCCC4)c(OC)c1 the results were SW480 rerep inactive, KB-3-1 cytotox inactive, MCF10A rerep inactive, KB-V1 cytotox 21µM and ELG1 repair inh inactive.
`CCn1c(C)nnc1SCC(=O)Nc1nccs1` gave SW480 rerep inactive, KB-3-1 cytotox inactive, MCF10A rerep inactive, KB-V1 cytotox inactive and ELG1 repair inh inactive.
`Cc1ccc(C(=O)C2CCN(CC(=O)Nc3ccc4c(c3)OCCO4)CC2)cc1` gave SW480 rerep inactive, KB-3-1 cytotox inactive, MCF10A rerep inactive, KB-V1 cytotox 12µM and ELG1 repair inh inactive.
Cc1c(C(=O)N2CCCCC2)c(S(=O)(=O)N(C)Cc2ccccc2)c(C)n1C was read as SW480 rerep inactive, KB-3-1 cytotox inactive, MCF10A rerep inactive, KB-V1 cytotox inactive and ELG1 repair inh inactive.
Screening CCCCSc1nnc2[nH]c(=O)cc(N)n12 returned SW480 rerep inactive, KB-3-1 cytotox inactive, MCF10A rerep inactive, KB-V1 cytotox 8.2µM and ELG1 repair inh inactive.
For O=C1CSC2(C(=O)N(Cc3cccc(C(F)(F)F)c3)c3ccccc32)N1c1ccc(F)c(F)c1 (centres undefined) the results were KB-3-1 cytotox inconclusive and KB-V1 cytotox inactive.
`CC(C)NC(=O)C1Cc2c(-c3ccc4c(c3)OCO4)ccnc2O1` (centres undefined) gave KB-3-1 cytotox inactive and KB-V1 cytotox inactive.
`CCCCc1nc2n[nH]c(N)c2c2c1CCCC2` gave SW480 rerep inactive, KB-3-1 cytotox 4.11µM, MCF10A rerep inconclusive, KB-V1 cytotox 0.517µM and ELG1 repair inh inactive.
O=C(Cn1ncc2ccsc2c1=O)N1CCN(c2ccc(F)cc2)CC1 was read as KB-3-1 cytotox inactive and KB-V1 cytotox inactive.
For Cc1cc(NC(=O)Cc2csc(-c3ccccc3)n2)ccc1Br the results were SW480 rerep inactive, KB-3-1 cytotox inconclusive, MCF10A rerep inactive, KB-V1 cytotox 18µM and ELG1 repair inh inactive.
For C=Cc1ccc(Cn2c(=O)n(-c3cccc(Cl)c3)c(=O)c3c4c(sc32)CN(C(C)=O)CC4)cc1 the results were KB-3-1 cytotox inconclusive and KB-V1 cytotox inactive.
Screening Cc1cccc(Nc2nnc(SCC(=O)Nc3cccnc3Cl)s2)c1 returned SW480 rerep inactive, KB-3-1 cytotox inactive, MCF10A rerep inactive, KB-V1 cytotox 15µM and ELG1 repair inh inactive.
CCn1c(C)c(C2=CCN(S(=O)(=O)c3ccc(C)cc3)CC2)c2ccccc21 was read as SW480 rerep inactive, KB-3-1 cytotox inconclusive, MCF10A rerep inconclusive, KB-V1 cytotox 16µM and ELG1 repair inh inactive.
For CCN(CC)CCOC(=O)c1ccc(NC(=O)CCCN2C(=O)S/C(=C/c3ccc(OC)cc3)C2=S)cc1 the results were SW480 rerep 22µM, KB-3-1 cytotox inactive, MCF10A rerep inconclusive, KB-V1 cytotox inactive and ELG1 repair inh inactive.
For CCC(C)(C)C1CCC2(CC1)NC(=O)N(CC(=O)NCCc1ccc(OC)c(OC)c1)C2=O (centres undefined) the results were SW480 rerep inactive, KB-3-1 cytotox inconclusive, MCF10A rerep inactive, KB-V1 cytotox 16µM and ELG1 repair inh inconclusive.
CC(C)CCNC(=O)c1ccc2c(c1)ncn2C1CCCCC1 was read as SW480 rerep inactive, KB-3-1 cytotox inactive, MCF10A rerep inactive, KB-V1 cytotox 13µM and ELG1 repair inh inactive.
Screening COC(=O)c1ccc2nc(-c3ccc(OC)c(OC)c3)c(CC3CCCCC3)n2c1 returned KB-3-1 cytotox inconclusive and KB-V1 cytotox inactive.
Screening Nc1cccc2c1C(=O)N(C(=O)/C=C/c1cccc(Br)c1)C2=O returned SW480 rerep inconclusive, KB-3-1 cytotox inactive, MCF10A rerep 21µM, KB-V1 cytotox inconclusive and ELG1 repair inh inactive.
`CCOC(=O)C(=O)c1csc(NC(=O)CCSc2ccc(C)cc2)n1` gave SW480 rerep inactive, KB-3-1 cytotox inactive, MCF10A rerep 0.581µM, KB-V1 cytotox inactive and ELG1 repair inh inactive.
For Cc1nc(-c2ccccc2)nc2sc(C(=O)c3ccc(F)cc3)c(N)c12 the results were SW480 rerep 16.4µM, KB-3-1 cytotox inactive, MCF10A rerep 10.3µM, KB-V1 cytotox inactive and ELG1 repair inh inactive.
For CCCn1c(=O)c2c(nc3n2CCCN3Cc2ccccc2)n(C)c1=O the results were SW480 rerep inactive, KB-3-1 cytotox inactive, MCF10A rerep inactive, KB-V1 cytotox inactive and ELG1 repair inh inactive.
`N=c1oc2ccccc2cc1C(=O)Nc1ccc(F)cc1` gave SW480 rerep inactive, KB-3-1 cytotox inactive, MCF10A rerep inactive, KB-V1 cytotox inactive and ELG1 repair inh inconclusive.
Screening CN(C)c1cc[n+](CC(=O)Nc2ccc(Cl)c([N+](=O)[O-])c2)cc1 returned SW480 rerep inactive, KB-3-1 cytotox 6.5µM, MCF10A rerep inconclusive, KB-V1 cytotox inactive and ELG1 repair inh inactive.
Screening CC1(C)OC(=O)C2(Cc3cc(C(F)(F)F)ccc3N3CCCCC32)C(=O)O1 (centres undefined) returned KB-3-1 cytotox inactive and KB-V1 cytotox inconclusive.
Screening CN(C)CCN1CCN(C2CN(Cc3ccc([N+](=O)[O-])cc3)S(=O)(=O)C2)CC1 (centres undefined) returned KB-3-1 cytotox inactive and KB-V1 cytotox inactive.
